Compounds without any hit were thinned out: in the full panel of roughly 83,000, 20% have a hit.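 The endpoint reported here, percent growth, reads 100 for growth as untreated, 0 for no net growth and -100 for all cells dead.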 Unmarked numbers belong to inactive results. The source made the active and inactive calls. The calls were made as follows: active = growth percent below 10; inactive = the rest.

Holding throughout (assay): NCI-60 one-dose screen, 48 h (100 = growth as untreated, 0 = no growth, -100 = all killed)
Holding throughout (details): 10 µM unless noted

The subject of test [1] is NCI/ADR-RES ovarian.
Test [2] has as its system T-47D breast.
The test system of test [3] is BT-549 breast.
Test [4] has as its system MDA-MB-435 melanoma.
For test [5], the system named is SW-620 colon.
In test [6] the test system is MCF7 breast.
Test [7] has as its system HCT-116 colon.
In test [8] the test system is HCC-2998 colon.
Test [9] has as its system KM12 colon.

For the compound `CCOC(=O)[C@@H](C)C[C@H](Cc1ccccc1)NC(=O)c1csc([C@@H](C[C@H](C(C)C)N(C)C(=O)[C@@H](NC(=O)[C@H]2CCCCN2C)C(C)(C)C)OC(C)=O)n1`, the growth in [1] is 6.69% (active); in test [2], 62.7%; in test [3], -27.2% (active); in [4] it was -66.4% (active); in [5] it was 26.2%; in [6], 13.8%. Also, the growth in [7] is 2.35% (active); in [8], -2.49% (active); in [9] it was 3.85% (active).
Regarding `COC(=O)[C@H](Cc1ccccc1)NC(=O)c1csc([C@@H](C[C@H](C(C)C)N(C)C(=O)[C@@H](NC(=O)[C@H]2CCCN2C)C2CC2)OC(C)=O)n1`, the growth in [1] is 53.3%; in test [2], 54.5%; in [3], 20.6%; in test [4] it was -31.2% (active); in [5] it was 24.5%; in [6], 20.4%. Besides, the figures for the growth in test [7], in [8] and in test [9] were -2.44% (active), 27.8% and 12.6%, respectively.
As for `O=C(O)c1ccc([S-])cc1.[Au+].c1ccc(CN2[CH-]N(Cc3ccccc3)C(c3ccccc3)=C2c2ccccc2)cc1`, the growth in test [1] was 3.13% (active); in test [2], -66.5% (active); in [3] it was -21.2% (active); in test [4], -9.04% (active); in test [5], -50.2% (active); in test [6], -86.1% (active). Further, the growth in test [7] was -84.7% (active); in [8], -72.7% (active); in [9], -26.1% (active).
Consider `CCCC[C@H](NC(=O)[C@H]1CCCCN1C)C(=O)N(C)[C@H](C[C@@H](OC(C)=O)c1nc(C(=O)N[C@@H](Cc2ccccc2)C[C@H](C)C(=O)OCC)cs1)C(C)C`, for which the growth in test [1] was 4.37% (active); in test [2] it was 38.6%; in [3], -25.6% (active); in [4], -6.84% (active); in test [5] it was 24.6%; in [8], 14.5%. Also, the growth in test [9] was 13.1%.
For `C=C1C[C@](OC)([C@H](O)C(=O)N[C@@H](OC)[C@@H]2C[C@@H](O)C(C)(C)[C@@H](C[C@@H](COC)OC)O2)O[C@H](C)[C@@H]1C`, the growth was -42.3% (active) in test [1]; -7.29% (active) in [2]; -59.9% (active) in test [3]; -83.3% (active) in [4]; -64.3% (active) in test [5]; -52.6% (active) in [6]. Also, the growth in test [7] was -16.7% (active); in test [9], -41.8% (active).
Take `O=C1C(Cl)=C(N2CCOCC2)C(=O)c2ccccc21`: the growth is 90.9% in [1]; -23% (active) in [2]; 106% in test [3]; 67% in [4]; -16.5% (active) in [5]; 93.4% in test [6]. Also, the growth in test [8] was 108%; in [9], 102%.
For the compound `CNC(=O)Oc1cccc(C(F)(F)F)c1`, the growth in test [1] was 109%; in test [2], 98.9%; in [3], 108%; in test [4], 126%; in test [5] it was 104%; in test [6], 109%. The growth in test [7] is 107%; in [8], 113%; in test [9], 110%.
As to `c1cnc2[nH]cc(-c3csc(-c4cn(CCCCN5CCCCC5)c5ccccc45)n3)c2c1`, the growth in test [1] was 89.8%; in test [2] it was 79.4%; in test [3], 105%; in test [4] it was 80.5%; in test [5], 76.8%; in [6], 58.9%. The results for the growth in test [7], in test [8] and in test [9] were 81.8%, 95.6% and 85.5%, respectively.
`NC(N)=N/N=C\c1c[nH]c2ccc(Br)cc12`: the growth in [1] is 87%; in [2], 36.6%; in test [3] it was 23.7%; in [4] it was 98.1%; in test [5] it was 101%; in test [6], 75.4%. Also, the growth in [7] was 92%; in [9], 94.9%.
Turning to `O=[N+]([O-])CC(O)C(Cl)(Cl)Cl` (stereo not drawn), the growth was 104% in test [1]; 89.6% in test [2]; 58% in test [3]; 103% in test [4]; 95.8% in test [5]; 95.5% in test [6]. Moreover, the values for the growth in test [7], in test [8] and in test [9] were 102%, 106% and 107%, respectively.
For `COc1ccc(/C=C\c2cc(OC)c(OC)c(OC)c2)cc1NS(=O)(=O)c1ccc(Cl)cc1`, the growth in test [1] is 35.2%; in test [2], 59.9%; in test [3], 83.5%; in [4], 3.63% (active); in test [5], 73.6%; in test [7], 61.8%. Besides, the results for the growth in test [8] and in [9] were 74.8% and 50.4%, respectively.
Take `COC(=O)[C@H](C[C@H](Cc1ccccc1)NC(=O)c1csc([C@@H](C[C@H](C(C)C)N(C)C(=O)[C@@H](NC(=O)[C@H]2CCCCN2C)C(C)C)OC(C)=O)n1)NC(=O)OCc1ccccc1`: the growth in test [1] is 8.51% [8.5 µM] (active); in test [2] it was 74.1% [8.5 µM]; in test [3] it was -34.2% [8.5 µM] (active); in [4] it was -33% [8.5 µM] (active); in [5] it was 25.4% [8.5 µM]; in test [6] it was 29.4% [8.5 µM]. Further, the values for the growth in test [7], in [8] and in test [9] were -4.29% [8.5 µM] (active), 20.4% [8.5 µM] and 3.13% [8.5 µM] (active), respectively.
With `O=C1NC(=O)C(=Cc2cn(CCCCCCn3c4ccccc4c(=O)c4ccccc43)c3ccccc23)C(=O)N1`, the growth in [1] was 83.9%; in test [2], 60.6%; in test [3], 94.3%; in test [5] it was 93.8%; in test [6] it was 71.6%; in test [7] it was 70.2%. Besides, the growth in test [8] is 96.8%; in test [9] it was 95.8%.
In the case of `CC(=O)O[C@H]1CC[C@]2(C)[C@H]3CC[C@]4(C)[C@@H](OC(C)=O)CC[C@H]4[C@@H]3[C@@H](C)[C@]2(O)C1`, the growth was 98.9% in test [1]; 106% in [2]; 113% in test [3]; 104% in test [5]; 104% in test [6]; 98.1% in [7]. Moreover, the growth is 108% in test [8] and 109% in test [9].

The values above are taken from PubChem BioAssay (NCI).
